# How the values were obtained:
# Settings in all cases: concentration: 1 μM, replicates: in singlicate; n = 1
# EPHA3 = system: EPHA3
# EPHA4 = system: EPHA4
# EPHA5 = system: EPHA5
# EPHA6 = system: EPHA6
# EPHA7 = system: EPHA7
# EPHA8 = system: EPHA8
# EPHB1 = system: EPHB1
# EPHB2 = system: EPHB2
# EPHB3 = system: EPHB3
# EPHB4 = system: EPHB4
# EPHB6 = system: EPHB6
# ERBB2 = system: ERBB2
# ERBB3 = system: ERBB3
# ERBB4 = system: ERBB4
# ERK1 = system: T1, ERK1
# T1 construct: gene MAPK3
# ERK2 = system: T2, ERK2
# T2 construct: gene MAPK1
# ERK3 = system: T3, ERK3
# T3 construct: gene MAPK6
# ERK4 = system: T4, ERK4
# T4 construct: gene MAPK4
# ERK5 = system: T5, ERK5
# T5 construct: gene MAPK7
# ERK8 = system: T6, ERK8
# T6 construct: gene MAPK15
# 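Further: KINOMEscan kinase panel screen.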
Structure (SMILES),%Inh (EPHA3) [%],%Inh (EPHA4) [%],%Inh (EPHA5) [%],%Inh (EPHA6) [%],%Inh (EPHA7) [%],%Inh (EPHA8) [%],%Inh (EPHB1) [%],%Inh (EPHB2) [%],%Inh (EPHB3) [%],%Inh (EPHB4) [%],%Inh (EPHB6) [%],%Inh (ERBB2) [%],%Inh (ERBB3) [%],%Inh (ERBB4) [%],%Inh (ERK1) [%],%Inh (ERK2) [%],%Inh (ERK3) [%],%Inh (ERK4) [%],%Inh (ERK5) [%],%Inh (ERK8) [%]
O=C(NOCC1CC1)c1ccc(F)c(F)c1Nc1ccc(I)cc1Cl,0,0,1,0,0,0,0,0,0,0,0,0,0,0,0,8,0,17,0,8
O=c1cc(N2CCOCC2)nc2n(Cc3cccc4ccccc34)ccn12 [GSK2333389],0,14,0,8,5,9,10,0,11,5,12,0,0,0,3,0,0,25,0,43
Cn1ccc2ncnc(Oc3ccc(NC(=O)Nc4ccncc4)c(Cl)c3)c21,0,14,0,16,0,0,0,2,6,1,0,15,0,0,0,0,5,0,0,1
O=C1Cc2cc(Nc3nc(NCc4cccc(S(=O)(=O)C(F)(F)F)c4)ncc3C(F)(F)F)ccc2N1,0,0,10,0,0,0,0,0,1,8,0,6,9,4,0,9,31,25,0,0
COc1cc2c(cc1OCCN1CCN(C)CC1)ncc1c3ccc(C#N)cc3[nH]c21,18,1,0,0,0,0,10,0,2,0,53,43,4,29,0,12,0,10,22,0
CN1c2ccc(NCc3ccc(F)cc3)cc2-c2c(cnn2C)S1(=O)=O,0,0,0,0,0,0,0,0,6,0,0,7,27,0,0,0,0,0,3,22
CC(C)Oc1ccc2c(-c3ccnc(Nc4ccc(N5CCN(C)CC5)cc4)n3)cnn2n1 [GW696155],33,1,0,11,7,9,9,0,13,26,70,53,14,39,0,0,92.1,47,45,98
COc1ccc(CNC(=O)NC2CCN(c3ccnc(Nc4ccc(OC)cc4)n3)C2)cc1 (centres unmarked) [GSK1379727],0,10,0,2,0,1,6,0,7,11,26,39,10,2,0,0,0,20,0,0
COc1cc(Nc2nccc(N3CCC(NC(=O)c4cccc(NC(C)=O)c4)C3)n2)cc(OC)c1OC (centres unmarked) [GSK1379754],0,9,6,20,11,26,15,0,17,12,78,16,0,1,0,14,0,1,0,0
Cc1cn2c(=O)cc(N3CCOCC3)nc2n1Cc1cccc(Cl)c1Cl [GSK2334006],0,19,0,10,7,21,16,7,17,19,0,20,0,33,0,13,21,0,0,24
